Among all 310,000 compounds or so, about 14,000 (4.5%) showed an effect of 50% or more. The effect is printed as a negative number. The sample holds strong results, similar compounds and a random draw of the others, so the mix is not that of the screen.
The compounds below were run against human ether-à-go-go-related gene (hERG) potassium channel (human, UniProt Q12809) (assay: primary screen, population patch clamp on CHO cells stably expressing hERG; higher = less effect of the substance).
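Also: peak tail current of the secondary pulse compared with the same well before compound.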

Sequence of human ether-à-go-go-related gene (hERG) potassium channel (Q12809 whole entry, looked up): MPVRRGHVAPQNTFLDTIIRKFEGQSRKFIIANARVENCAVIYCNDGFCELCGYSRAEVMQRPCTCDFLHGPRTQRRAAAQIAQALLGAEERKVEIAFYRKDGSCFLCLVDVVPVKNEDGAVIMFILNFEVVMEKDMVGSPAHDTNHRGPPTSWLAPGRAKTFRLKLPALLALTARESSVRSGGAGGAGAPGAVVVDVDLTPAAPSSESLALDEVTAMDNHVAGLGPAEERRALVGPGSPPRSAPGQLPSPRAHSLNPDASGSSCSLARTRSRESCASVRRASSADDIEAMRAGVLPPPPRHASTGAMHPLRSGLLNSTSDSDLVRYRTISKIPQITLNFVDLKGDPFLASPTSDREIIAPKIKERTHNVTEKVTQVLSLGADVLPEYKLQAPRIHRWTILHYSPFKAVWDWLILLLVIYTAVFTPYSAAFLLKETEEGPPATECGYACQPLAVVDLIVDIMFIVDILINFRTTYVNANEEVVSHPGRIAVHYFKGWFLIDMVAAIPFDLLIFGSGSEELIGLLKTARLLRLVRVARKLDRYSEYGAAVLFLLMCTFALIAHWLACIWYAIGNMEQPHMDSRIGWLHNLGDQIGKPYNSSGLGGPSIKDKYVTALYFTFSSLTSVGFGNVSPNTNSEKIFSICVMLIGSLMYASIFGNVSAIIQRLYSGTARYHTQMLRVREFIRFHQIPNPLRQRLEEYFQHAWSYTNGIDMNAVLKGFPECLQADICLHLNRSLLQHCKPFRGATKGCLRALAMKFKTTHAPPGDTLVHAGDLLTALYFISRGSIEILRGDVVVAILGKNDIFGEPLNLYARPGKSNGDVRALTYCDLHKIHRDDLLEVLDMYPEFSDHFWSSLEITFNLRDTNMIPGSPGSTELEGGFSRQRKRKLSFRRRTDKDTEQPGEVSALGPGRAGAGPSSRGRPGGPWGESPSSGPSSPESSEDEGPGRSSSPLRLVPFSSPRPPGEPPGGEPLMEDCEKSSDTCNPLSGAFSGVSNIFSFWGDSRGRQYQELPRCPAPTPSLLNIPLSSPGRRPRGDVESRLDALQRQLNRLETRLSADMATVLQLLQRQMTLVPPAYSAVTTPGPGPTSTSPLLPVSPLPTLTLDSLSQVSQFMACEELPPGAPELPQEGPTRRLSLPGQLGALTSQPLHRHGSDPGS

Compound	hERG current change (%, negative = inhibition) at 10uM
COc1ccccc1N1CCN(c2nc(C)cc(=O)[nH]2)CC1	11.6%
CC[C@H]1CN(C)CCc2c([nH]c3ccccc23)C(=O)C[C@@H]1/C(=C\OC)C(=O)OC	-69.5%
COc1ccc(C/C(N)=N/OC(=O)C(c2ccccc2)c2ccccc2)cc1OC	-14.5%
C[C@@H](CSc1ccccc1)CN1CC[C@H](NC(=O)OCc2ccccc2)CCC1=O	-44.2%
CSc1cccc(NC(=O)/C=C/c2ccccc2)c1	-7.06%
CSc1ccc(/C=N\Nc2nncn2N)cc1.Cl	10.9%
COc1ccc(C(CC(=O)N2CCC3(CC2)OCCO3)NS(=O)(=O)c2ccc(OC)cc2)cc1 (stereo not drawn)	7.14%
CCN(CC)S(=O)(=O)c1ccc(S(=O)(=O)N2CCCC2C(=O)O)cc1 (stereo not drawn)	-0.323%
COCCCn1cc(C(=O)c2cc(OC)ccc2OCC(=O)N2CCCCC2C)cc(C#N)c1=O (stereo not drawn)	-22.9%
Cc1ccc(-c2nnc(N3CCCCC3)c3ccccc23)cc1S(=O)(=O)N(C)C	-27%
OCCNc1c2ccccc2nc2c(F)c(F)c(F)c(F)c12	14.6%
O=C(NCCCn1ccnc1)c1cc(-c2cccnc2)nc2ccc(Br)cc12	-45.1%
Fc1ccc(-[n+]2nc(Nc3ccccc3)sc2-c2ccc(OCc3ccccc3)cc2)cc1.[Cl-]	-20.5%
CC(C)c1ccc(N(CC(=O)N/N=C/c2ccc(OC3CSC3)cc2)S(=O)(=O)c2ccccc2)cc1	12.8%
CCCNc1c(NS(=O)(=O)c2cccc(C#N)c2)c(=O)oc2ccccc12	-58.7%
Cn1ccnc1C1CCCCN1Cc1nc(-c2ccc(Cl)cc2)no1 (stereo not drawn)	-23.1%
O=C(C1CCCN1S(=O)(=O)c1cccc2nsnc12)N1CCN(c2ccccc2)CC1 (stereo not drawn)	-69.5%
CC(C)C[C@H](NC(=O)C1CC(=O)N(c2ccc(F)cc2)C1)C(=O)N1CCCCC1 (stereo partly drawn)	-0.716%
CCN(C(=O)CN1CCN(S(=O)(=O)c2ccccc2C(F)(F)F)CC1)c1c(N)n(Cc2ccccc2)c(=O)[nH]c1=O	13.6%
CCOC(=O)C1CCN(C(=O)c2ccc3c(c2)S(=O)(=O)c2ccccc2C3=O)CC1	-76.6%
COc1cccc(C(=O)C2CCCN(Cc3cccn3-c3ccccn3)C2)c1 (stereo not drawn)	-76.5%
Cc1ccc(C)c(N2CCN(C(=O)CCS(=O)(=O)c3cccc4nonc34)CC2)c1	-25.4%
COc1cc(C(=O)N2CCN(S(=O)(=O)c3ccc(C)cc3)CC2)ccc1OCc1c(C)noc1C	-21%

Compound	hERG current change (%, negative = inhibition) at 10uM
COc1ccc(CCNC(=O)CSc2nn3c(=O)c(C)nnc3s2)cc1OC	6.31%
COc1ccc(CSc2nnnn2C)cc1F	-6.74%
O=C(COc1ccccc1)N1CCN(c2ncnc3c2cnn3-c2ccccc2)CC1	-73.6%
CN(C)C(=O)N1CCCC(C(=O)NCc2cccs2)C1 (stereo not drawn)	1.62%
C=CCn1c2ccccc2c2nnc(SC(CC)C(=O)Nc3nc(C)c(C(=O)OCC)s3)nc21 (stereo not drawn)	-43.9%
Cc1ccc(C(C)C)c(OCCN(C)C)c1.O=C(O)C(=O)O	-5.47%
O=C(COc1ccccc1[N+](=O)[O-])N1CCN(S(=O)(=O)c2ccccc2)CC1	-46.6%
CN(C)Cc1c(C(=O)N/N=C/CCc2ccccc2)nnn1-c1nonc1N	-31.1%
Cc1cc2nnc(SCC(=O)Nc3cc(S(=O)(=O)N4CCOCC4)ccc3Cl)n2c2ccccc12	-20.5%
COc1cc(/C=C(/C(=O)c2cccs2)c2nc3ccccc3[nH]2)ccc1O	-22.2%
COc1ccccc1N1CCN(C(c2ccc(C)cc2)c2nnnn2C(C)C)CC1 (stereo not drawn)	-5.61%
O=C(NCCc1csc(-c2cccnc2)n1)c1ccc(Br)o1	-10.9%
O=C1c2ccccc2S(=O)(=O)c2cc(C(=O)N3CCC(O)CC3)ccc21	6.7%
COc1ccc(C(=O)NC2CC2)cc1OC1CCN(Cc2ccc(F)cc2)CC1	-81.8%
CCOc1ccc(-n2ccc(=O)c(C(=O)Nc3ccc(S(=O)(=O)Nc4ncccn4)cc3)n2)cc1	7.22%
COc1ccc(CN(C)C(C)C(=O)N(C)CC(=O)Nc2ccc(C)cc2)cc1F (stereo not drawn)	-57.1%
O=C(N/N=C\c1c(O)ccc2ccccc12)c1ccc(Cn2cccn2)o1	9.2%
CCn1c(=O)c(=O)n(CC)c2cc(S(=O)(=O)Nc3ccc(C)cc3)ccc21	7.02%
O=C(CCC(=O)Nc1ccc(F)cc1)N/N=C/c1ccc(F)cc1	13.1%
COc1ccc(C)cc1S(=O)(=O)NCCN1CCOCC1	17.5%
Cc1ccc(/C(N)=N/OC(=O)C(C)c2ccc([N+](=O)[O-])cc2)cc1 (stereo not drawn)	-4.62%
CCOc1cc(CN2CCN(C(=O)c3ccco3)CC2)ccc1OC	-28.7%
Cc1cc(C)cc(C(=O)NCCn2cc(SCC(=O)N3CCOCC3)c3ccccc32)c1	-9.88%

Compound	hERG current change (%, negative = inhibition) at 10uM
COc1ccc(-c2nc(CN3CCN(C(=O)c4ccco4)CC3)c(C)o2)cc1OC	1.8%
CNC(=O)CSc1nccn1Cc1ccc(Cl)cc1	-64.9%
CCOC(=O)N1CCN(C(=O)CSc2ccc3nnc(-c4ccccn4)n3n2)CC1	-36%
O=C(O)c1ccc(NS(=O)(=O)c2cccc(C(=O)Nc3ccc([N+](=O)[O-])cc3)c2)cc1	18.8%
Cc1cc(C)cc(N2CCCC2=O)c1	16.3%
O=C1Nc2ccccc2/C1=C/c1ccccc1F	26.3%
Cc1ccc(C)c(NC(=O)C2CCCN2C(=O)OC(C)(C)C)c1 (stereo not drawn)	1.04%
O=C(CCc1nc(-c2ccccc2)no1)NCc1ccccc1CN1CCOCC1	-10.5%
Cc1ccc(C(=O)NCCCNC(=O)c2ccco2)cc1C	14.7%
CCOc1ccc(N(C(C)C(=O)NCc2ccco2)S(C)(=O)=O)cc1 (stereo not drawn)	-2.31%
COc1ccc2[nH]c3c(NCCN4CCCCC4)ncnc3c2c1	-55.9%
O=c1[nH]c(CSc2nnc(COc3ccccc3)n2-c2ccccc2)nc2ccccc12	-4.92%
Cc1cc(OCC(=O)NCC(O)c2ccccc2)c2c3c(c(=O)oc2c1)CCC3 (stereo not drawn)	16.1%
COc1ccc(Nc2cc(C)nc3nc(C)nn23)cc1Cl	-55.5%
O=C(CCn1nnc(-c2cccs2)n1)NC1CCCCC1	2.79%
Nc1c(C(=O)c2ccccc2)sc2nsc(SCCN3CCOCC3)c12	18.1%
COc1ccccc1NC(=O)N(CCN1CCCC1)Cc1cc2cc(C)ccc2[nH]c1=O	-64.8%
Cc1nc(Br)c(Br)c(C)c1Br	14.4%
COc1ccccc1CC(=O)Nc1c[nH]c(=O)[nH]c1=O	38.8%
O=C(CCc1nc2ccccc2[nH]1)NCc1ccc2c(c1)OCO2	-38.1%
CCCCCCn1c(O)c(C=NCCN2CCCCC2)c(=O)[nH]c1=O	-51.9%
CCc1ccc(OCc2nnc(SCC(=O)NCc3ccco3)o2)cc1	-55.2%
CCc1ccc(NC(=O)C(=O)NCCN2CCN(Cc3ccc([N+](=O)[O-])cc3)CC2)cc1	-72.5%

Compound	hERG current change (%, negative = inhibition) at 10uM
Brc1c(CSc2nc3ccccc3o2)nc2ncccn12	-51.8%
FC(F)Oc1ccc(NC(=S)NCc2cccnc2)cc1	-2.69%
Cn1c(CNc2nc3ccccc3n2C)nc2ccccc21	-15.2%
CC(C)(C)C(=O)COC(=O)c1cc(-c2ccncc2)nc2ccccc12	-8.43%
COc1ccc(NC(=O)C2CCCN2S(=O)(=O)c2ccc3c(c2)CCC(=O)N3)cc1Cl (stereo not drawn)	-27.8%
Cc1ccc(-c2nn(-c3cccc(F)c3)cc2CN(Cc2nccn2C)C(C)C)o1	-21.4%
O=C(NCCCN1CCCC1)c1ccc2c(Cl)c3c(nc2c1)CCCC3	-50.1%
O=C(N/N=C/c1ccc2c(c1)OCO2)c1ccc(Cl)cc1Cl	20.3%
CCC1(C)Cc2c(sc3nc(SC)nc(N)c23)CO1 (stereo not drawn)	-7.82%
Cc1ccc(S(=O)(=O)c2cc3c(=O)n4ccccc4nc3n(C3CCCCC3)c2=N)cc1	-5.93%
Cc1ccc(C2(C(F)(F)F)N=C3Sc4cc(C)cc(C)c4N3C(=O)N2)cc1 (stereo not drawn)	-4.05%
Cc1nccnc1Sc1ccccc1	22.4%
CCOC(=O)c1sc(NC(=O)CSc2nc(C)cc(C)c2C#N)c(C#N)c1C	8.19%
CCOC(=O)c1cnc2c(C)cccc2c1NCc1ccco1	-67.9%
CCOC(=O)c1c(NC(=O)CSc2nnc(-c3ccccc3)o2)sc(C(C)=O)c1C	5.01%
CCN(/C(N)=N/c1nc(C)cc(C)n1)c1ccccc1	-6.01%
O=C(NCCc1cccc(F)c1)/C(=C/c1cccnc1)NC(=O)c1ccccc1	-36.4%
C(=N\Nc1nc(-c2ccccn2)nc2ccccc12)/c1ccccc1	12.3%
COc1ccc(COCC(O)CN2CCCCC2)cc1OC.Cl (stereo not drawn)	16.6%
Cc1ccc(NC(=O)CSc2ccc(-c3ccco3)nn2)c(C)c1	-24.4%
CN(C)CCN(C(=O)c1ccc2ccccc2c1)c1nc2cc3c(cc2s1)OCCO3.Cl	7.59%

Reference: PMC4336329 (PLoS ONE, 2015)
